Source: PubChem
DT40 TDP1 no CPT: qHTS for Inhibitors of human tyrosyl-DNA phosphodiesterase 1 (TDP1): qHTS in cells in absence of CPT; DT40 Tdp1-/- hTDP1 cells, no CPT, ATP luminescence, 48 h; Potency, µM (titrated, usually from 46.2 µM), hits mostly inhibitors; 420,000 tested, 15% active; AID 686978, 2013; further: nearly all actives have a fitted effect of over 55% in size
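No-CPT arm: Tdp1-/-;hTDP1 DT40 cells (400/well) plus compounds, incubated ≥48 hr at 37 °C. Readout CellTiter-Glo luminescence.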
DT40 TDP1 CPT: growth inhibition of DT40 Tdp1-/-;hTDP1 cells with camptothecin (screen for TDP1 inhibitors) | chicken DT40 Tdp1-/-;hTDP1 cells + 20 nM CPT, ATP luminescence, 48 h | Potency, µM (series often up to 46.2 µM), hits mostly inhibitors | 420,000 tested, 12% active | AID 686979; further: nearly all actives have a fitted effect of over 55% in size
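Cell growth measured by CellTiter-Glo luminescence after a minimum 48 h, 37 C compound exposure with 20 nM CPT in Tdp1-knockout DT40 cells stably expressing hTDP1, seeded 400/well; qHTS titration format.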
HT1080 IDH1KD tx: kills HT-1080 cells with IDH1 knockdown; HT-1080 IDH1 knockdown viability, ATP luminescence, 48 h; Potency, µM (series often up to 46.1 µM), hits mostly cytotoxic; 360,000 tested, 2% active; AID 686971
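% activity derives from luminescence (CellTiter-Glo), normalised to DMSO and no-cell wells. HT-1080-IDH1KD cells, 750/well, had 48 h compound exposure at 37 °C.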
HT1080-NT tox: kills 2HG-producing HT-1080-NT fibrosarcoma cells; Potency, µM (top dose mostly 46.1 µM), hits mostly cytotoxic; 360,000 tested, 1.6% active; AID 686970; HT-1080-NT fibrosarcoma viability, CellTiter-Glo ATP luminescence, 48 h;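 further: NT is the 2HG producing partner of a matched IDH1 knockdown line; nearly all actives have a fitted effect of over 55% in size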
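Viability of the 2HG-overproducing fibrosarcoma line after 48 hours of compound exposure at 37 degrees C was determined by luminescence with CellTiter-Glo, and concentration-effect curves were then fitted and categorized.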
IL1B secr inh: inhibitors of inflammasome signaling (IL-1 beta secretion); AID 743279; activity change, % at 57.5 µM; 360,000 tested, 4.7% active; THP-1 LPS/ATP IL-1B secretion, AlphaLISA, 16 h; hits give low values; in the data active means activity change below about -50%; inconclusive means mostly about -30% to -49%
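Secreted IL-1B measured by AlphaLISA bead assay after 16 h compound exposure of THP-1 cells; compounds (final up to 57.5 uM) added 1 h before LPS (250 ng/mL) and ATP (1.25 mM) stimulation; lower signal means less secretion.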
Numbers stand for hits; [ ] = dose if it differs, or a comment. In the library only some 19% were active in any assay of this set; here they are far more common. Unless noted, the call rests on the fitted dose curve; in most records, active means well fitted curve in the direction sought with a large enough effect; inconclusive means small, poorly fitted or top-dose-only effect, or another doubt; inactive means no such curve, though single readings can be large; an effect the other way counts as inactive or inconclusive.

Results for CCC(C)[C@H](NC(=O)Nc1ccc(C)cc1C)C(=O)O (stereo partly drawn) ?
DT40 TDP1 no CPT: inactive; DT40 TDP1 CPT: 12µM; HT1080 IDH1KD tx: inactive; HT1080-NT tox: inactive; IL1B secr inh: inactive

How did CCC(C)NC(=O)C(=O)NCC1CCCN1CC (stereo not drawn) do in these assays?
DT40 TDP1 no CPT: inactive; DT40 TDP1 CPT: inactive; HT1080 IDH1KD tx: inactive; HT1080-NT tox: inactive; IL1B secr inh: inactive

What do the screens show for `Cc1cc(C)nc(SCNC(=O)c2ccccc2)n1`?
DT40 TDP1 no CPT: inactive; DT40 TDP1 CPT: inactive; HT1080 IDH1KD tx: 7.08µM; HT1080-NT tox: 5.01µM; IL1B secr inh: inactive

How did CSc1ncc(CN2CCc3c([nH]c4ccccc34)C2C(C)(C)C)cn1 (stereo not drawn) do in these assays?
DT40 TDP1 no CPT: 23.1µM; DT40 TDP1 CPT: inconclusive; HT1080 IDH1KD tx: inactive; HT1080-NT tox: inactive; IL1B secr inh: inactive

How did COc1ccc(C(=O)NNC(=S)NC(=O)c2ccc(F)cc2)cc1Br do in these assays?
DT40 TDP1 no CPT: inconclusive; DT40 TDP1 CPT: inconclusive; HT1080 IDH1KD tx: inconclusive; HT1080-NT tox: inconclusive; IL1B secr inh: inactive

What do the screens show for `OC(C1=CC(=Cc2ccncc2)c2ccccc21)c1ccncc1` (stereo not drawn)?
DT40 TDP1 no CPT: 16.4µM; DT40 TDP1 CPT: inconclusive; HT1080 IDH1KD tx: inactive; HT1080-NT tox: 3.26µM; IL1B secr inh: -58.9

How did COc1ccc(-n2c(SCC(=O)NCC3CCCO3)nc3c([nH]c4ccccc43)c2=O)cc1 (stereo not drawn) do in these assays?
DT40 TDP1 no CPT: inactive; DT40 TDP1 CPT: inactive; HT1080 IDH1KD tx: inactive; HT1080-NT tox: inactive; IL1B secr inh: inactive

Results for O=C(NNC(=O)c1ccccc1Cl)c1cc2cc(OC(F)(F)F)ccc2[nH]1 ?
DT40 TDP1 no CPT: inconclusive; DT40 TDP1 CPT: inactive; HT1080 IDH1KD tx: inactive; HT1080-NT tox: inactive; IL1B secr inh: inactive

How did CC(C)c1cc(C(=O)O)c2cnn(C(C)C)c2n1 do in these assays?
DT40 TDP1 no CPT: inconclusive; DT40 TDP1 CPT: inconclusive; HT1080 IDH1KD tx: inactive; HT1080-NT tox: inactive; IL1B secr inh: inactive

How did COc1cccc(-n2cc(CNCc3c(C(=O)N(C)C)nc4ccc(Cl)cn34)cn2)c1 do in these assays?
DT40 TDP1 no CPT: 15µM; DT40 TDP1 CPT: inconclusive; HT1080 IDH1KD tx: inactive; HT1080-NT tox: inactive; IL1B secr inh: inactive

What do the screens show for `N#C/C(=C(/O)COC(=O)c1ccc(Cl)c(S(=O)(=O)N2CCOCC2)c1)c1nc2ccccc2[nH]1`?
DT40 TDP1 no CPT: inactive; DT40 TDP1 CPT: inactive; HT1080 IDH1KD tx: inactive; HT1080-NT tox: inactive; IL1B secr inh: inactive

What do the screens show for `COc1ccc([C@H]2C[C@H](O)[C@@H](n3cc(-c4ccc(F)cc4)nn3)CN2Cc2cccs2)cc1`?
DT40 TDP1 no CPT: 5.2µM; DT40 TDP1 CPT: 5.2µM; HT1080 IDH1KD tx: 4.6µM; HT1080-NT tox: 2.9µM; IL1B secr inh: -61

What do the screens show for `Cc1ccc2c(c1)CN(CCNC(=O)c1cc3ccccc3oc1=O)CC(C)O2` (stereo not drawn)?
DT40 TDP1 no CPT: inactive; DT40 TDP1 CPT: inactive[9.04 µM]

How did CCc1cc(=O)n2[nH]c(C)c(-c3ccc(OC)cc3)c2n1 do in these assays?
DT40 TDP1 no CPT: inactive; DT40 TDP1 CPT: inactive; HT1080 IDH1KD tx: inactive; HT1080-NT tox: inactive; IL1B secr inh: inactive

Results for CC(CNC(=O)c1sc2ncccc2c1-n1cccc1)c1ccccc1 (stereo not drawn) ?
DT40 TDP1 no CPT: 26µM; DT40 TDP1 CPT: inconclusive

What do the screens show for `Cc1ccc(S(=O)(=O)N2CCN(C(=O)c3ccco3)CC2)c(C)c1`?
DT40 TDP1 no CPT: inactive; DT40 TDP1 CPT: inactive; HT1080 IDH1KD tx: inactive; HT1080-NT tox: inactive; IL1B secr inh: inactive

What do the screens show for `COc1ccc(N2CCN(C(CNC(C)=O)c3ccco3)CC2)cc1` (stereo not drawn)?
DT40 TDP1 no CPT: inactive; DT40 TDP1 CPT: inactive; HT1080 IDH1KD tx: inactive; HT1080-NT tox: inactive; IL1B secr inh: inactive

What do the screens show for `CCOC(=O)C1(CC2CC2)CCN(Cc2cn(C)c3ccccc23)CC1`?
DT40 TDP1 no CPT: 18.4µM; DT40 TDP1 CPT: 20.6µM; HT1080 IDH1KD tx: inconclusive; HT1080-NT tox: inactive; IL1B secr inh: -81.6
